From PubChem BioAssay
ATXN2 expr inh: ATXN2 expression inhibition. HEK-293 ATXN2-luciferase reporter, luminescence, 24 h. Potency, µM (highest dose often 57 µM), for the others: at the highest dose activity change, negative = inhibition, most hits filed as inhibitors. 360,000 tested, 0.72% active. AID 1745845; note: potency is the fitted concentration of half-maximal effect; % is set by controls: 0 for no effect and ±100 for the full control effect; nearly all actives have a fitted effect of over 55% in size
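qHTS (up to 57 uM final) was run with 24 h compound exposure of reporter cells at 37 °C. Each well was multiplexed: SteadyGlo luminescence measured ATXN2-luciferase expression after a fluorogenic Gly-Phe-AFC viability readout (25 uM final).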
uPA generation: cell surface uPA generation inhibition | cell surface uPA generation assay, qHTS | 330,000 tested, 0.31% active | Potency, µM (titrated, usually from 38.3 µM), inactives show at the top dose activity change, negative = inhibition, actives largely listed as inhibitors; active = well fitted inhibition curve with a large enough effect; inconclusive = small, poorly fitted or top-dose-only effect; inactive = no such curve, though single readings can be large or run the other way; tested in mouse RAW 264.7 cells; note: potency is the fitted concentration of half-maximal effect; % is set by controls: 0 for no effect and ±100 for the full control effect; nearly all actives have a fitted effect of over 55% in size
S2 tox: reduces viability in counter-screen for ATXN expression inhibitors; S2 cells (HEK-293 line with an ATXN2-luciferase reporter) viability, CellTiter-Fluor protease fluorescence, 24 h; Potency, µM (highest dose often 56.7 µM), hits mostly cytotoxic; 400,000 tested, 0.49% active; note: potency is the fitted concentration of half-maximal effect; nearly all actives have a fitted effect of over 40% in size
TGFb inhibitor: inhibitors of TGF-b signaling; HepG2 CAGA-GFP TGF-b/SMAD3 reporter, GFP fluorescence, 18 h; TGF-beta stimulated, 500 pg/mL final; Potency, µM (titrated, usually from 46.1 µM), without a hit: at the highest dose activity, negative = inhibition, usual class: inhibitors; 410,000 tested, 1.2% active; note: potency is the fitted concentration of half-maximal effect; % is set by controls: 0 for no effect and ±100 for the full control effect; nearly all actives have a fitted effect of over 65% in size
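HEPG2 CAGA-GFP, 1000 cells/well; 2 h settle, 37 C; cpd via pin tool; TGF-b 500 pg/mL final; 18 h, 37 C; GFP imaging ex488/em500-530; %Activity normalised to -TGF-b and +DMSO controls; CRC fit, curve class.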
HepG2 viability: counter-screen for TGF-b inhibitors: cytotoxicity in HepG2 cells. HepG2 CAGA-GFP viability, ATP luminescence, 18 h. Potency, µM (series often up to 46.1 µM), inactives show at the top dose activity change, negative = cytotoxicity, hits mostly cytotoxic. 410,000 tested, 0.76% active; note: potency is the fitted concentration of half-maximal effect
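HepG2 CAGA-GFP cells (1000/well, DMEM with 1% FBS) received compound, then TGF-beta at 500 pg/mL final, and were incubated 18 hours at 37 degrees C. Viability was read by CellTiter-Glo luminescence. Media-only wells were set as complete cell-killing and DMSO as no toxicity.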
Giardia kill: kills Giardia lamblia. Giardia lamblia trophozoite viability. activity change, % at 7.66 µM, hits read low. 340,000 tested, 0.15% active. AID 540267; in the data active = activity change below about -80%; inconclusive = between about -30% and that limit;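 note: parasites exposed to compound for two days anaerobically before the ATP read; % is set by controls: 0 for no effect and ±100 for the full control effect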
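Trophozoites 100 cells/well + cpd; 48 hrs, 37 deg C, anaerobic. ATPLite 1-Step added, 15-30 min RT, luminescence read (ATP-based viability).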
Active calls of the source: *; ! = a repeat was not active; [ ] = dose if it differs, or a comment. Hits are enriched below; roughly 2.6% of the tested compounds scored in any of these assays. Unless noted, calls come from the whole dose curve; as a rule, active = well fitted curve in the direction sought with a large enough effect; inconclusive = small, poorly fitted or top-dose-only effect, or another doubt; inactive = no such curve, though single readings can be large; an effect the other way counts as inactive or inconclusive.

Results for Cc1cc(N/N=C/c2ccc(O)cc2)c2cccc(C)c2n1 ?
uPA generation: inconclusive; S2 tox: inconclusive; TGFb inhibitor: inconclusive; HepG2 viability: 18µM*; Giardia kill: 5

Results for Cc1ccc(CN=Cc2[nH]c3ccc(Br)c(Cl)c3c2O)cc1 ?
ATXN2 expr inh: -21%; uPA generation: -2%; S2 tox: inactive; TGFb inhibitor: -7%; HepG2 viability: 18µM*; Giardia kill: 8

How did OCCN1CCN(C2Cc3cc(Cl)ccc3Sc3ccc(Cl)cc32)CC1 (stereo not given) (tested in a mixture with another compound) do in these assays?
ATXN2 expr inh: inconclusive; uPA generation: 1%; S2 tox: inconclusive; TGFb inhibitor: inconclusive; HepG2 viability: 10µM*; Giardia kill: -10

How did CC1CN(CC(=O)NCCC2COc3ccccc3O2)Cc2cc(Cl)ccc2O1 (stereo not given) do in these assays?
S2 tox: inactive

Results for Cc1ccc(S(=O)(=O)N2CCN(c3nc(-c4cncn4C)nc4ccccc34)CC2)cc1 ?
Giardia kill: -12

How did Cc1cccc(-c2nc(CN3CCCC(C(=O)NCCc4ccc(Cl)cc4)C3)c(C)o2)c1 (stereo not given) do in these assays?
ATXN2 expr inh: inconclusive; S2 tox: inconclusive; TGFb inhibitor: -23%; HepG2 viability: -21%

What do the screens show for `Cn1cnc2c1c(=O)[nH]c(=O)n2C`?
ATXN2 expr inh: 31µM*!; S2 tox: inactive

What do the screens show for `Cc1ncc(CO)c2c1Oc1nc(-c3ccccc3F)nc(SCC(=O)N(C)c3ccccc3)c1C2`?
ATXN2 expr inh: inconclusive; uPA generation: -4%; S2 tox: 18µM*; TGFb inhibitor: inconclusive; HepG2 viability: -9%; Giardia kill: 12

What do the screens show for `O=C(O)c1cccc(-c2nnn(Cc3ccccc3)n2)c1`?
ATXN2 expr inh: -24%; uPA generation: 4%; S2 tox: inactive; TGFb inhibitor: -1%; HepG2 viability: -7%; Giardia kill: 0

How did Cc1cc(Cl)ccc1NC(=O)c1ccc2c(c1)OCO2 do in these assays?
ATXN2 expr inh: 53%; uPA generation: -4%; S2 tox: inactive; TGFb inhibitor: 1%; HepG2 viability: -8%; Giardia kill: -10

What do the screens show for `Cc1ccc(NC(=O)/C=C\C(=O)N(c2ccc(C(C)C)cc2)C(C(=O)NCc2ccco2)c2ccc(Cl)cc2)cc1` (stereo not given)?
TGFb inhibitor: inconclusive; HepG2 viability: -44%

Results for CCc1ccc(/C=C/c2c([N+](=O)[O-])c(=O)n(C)c(=O)n2C)cc1 ?
ATXN2 expr inh: -12%; uPA generation: 6.3µM*; S2 tox: inactive; TGFb inhibitor: -24%; HepG2 viability: -14%; Giardia kill: -4

Results for O=C(Nc1ccc(S(=O)(=O)Nc2ccccc2)cc1)C1COc2ccccc2O1 (stereo not given) ?
ATXN2 expr inh: -24%; uPA generation: -23%; S2 tox: inactive; TGFb inhibitor: 13µM*; HepG2 viability: -26%; Giardia kill: 1

Results for O=C(Nc1ccccc1)C1CCN(c2nccs2)CC1 ?
ATXN2 expr inh: -1%; uPA generation: 3%; S2 tox: inactive; TGFb inhibitor: 1%; HepG2 viability: 2%; Giardia kill: 16

What do the screens show for `CC(Nn1cnnc1)c1cc(Cl)ccc1O` (stereo not given)?
ATXN2 expr inh: 3%; uPA generation: 1%; S2 tox: inactive; TGFb inhibitor: 17%; HepG2 viability: 8%; Giardia kill: -5

Results for CCS(=O)(=O)c1ncc(Cl)c(C(=O)Nc2c(C(=O)Nc3cccc(C)c3)oc3ccccc23)n1 ?
ATXN2 expr inh: 8%; S2 tox: inconclusive; TGFb inhibitor: 0.89µM*; HepG2 viability: -20%

What do the screens show for `N#C/C(=C\c1ccccc1[N+](=O)[O-])C(=O)NCc1ccccc1`?
ATXN2 expr inh: 4%; uPA generation: -5%; S2 tox: inactive; TGFb inhibitor: 7%; HepG2 viability: -41%; Giardia kill: -28

How did COc1cccc(-c2cc(NC=O)c3ncc(-c4cc(OC)c(OC)c(OC)c4)n3c2)c1 do in these assays?
ATXN2 expr inh: -29%; S2 tox: inconclusive; TGFb inhibitor: inconclusive; HepG2 viability: -9%

Results for O=C1c2ccccc2S(=O)(=O)c2cc(N3CCOCC3)ccc21 ?
ATXN2 expr inh: inconclusive; uPA generation: 2.5µM*; S2 tox: inactive; TGFb inhibitor: -24%; HepG2 viability: -35%; Giardia kill: inconclusive

What do the screens show for `CCN(CC)CCC(c1ccc(N(C)C)cc1)c1c(OC)cc(OC)c2ccc(=O)oc12` (stereo not given)?
ATXN2 expr inh: 3%; uPA generation: -10%; S2 tox: 10µM*; TGFb inhibitor: -4%; HepG2 viability: -2%; Giardia kill: 9

What do the screens show for `Cc1ccc(CNC(=O)C2CCCN(Cc3nc(-c4cccc(C)c4)oc3C)C2)cc1` (stereo not given)?
TGFb inhibitor: inconclusive; HepG2 viability: 16µM*

What do the screens show for `CC(C)(Cc1ccc2ccccc2c1)NC[C@@H](O)COc1cccc(Cl)c1C#N`?
ATXN2 expr inh: 21%

How did COc1ccccc1-n1cc(CN2CCC3(CCC(CNC(=O)c4ccccc4)O3)CC2)cn1 (stereo not given) do in these assays?
S2 tox: inactive

How did CCCN1CNc2c(c(=O)[nH]c(=S)n2CCc2c(C)cccc2C)C1 do in these assays?
Giardia kill: 8

How did Cc1cc(N=Nc2c(O)c3ccccc3[nH]c2=O)ccc1N=Nc1ccc(C(=O)N(C)C)cc1 do in these assays?
uPA generation: 13%; S2 tox: inactive; TGFb inhibitor: 13µM*; HepG2 viability: -75%; Giardia kill: -1

How did O=C(COc1ccccc1[N+](=O)[O-])c1ccccc1 do in these assays?
ATXN2 expr inh: -25%[11.3 µM]; uPA generation: -4%; S2 tox: inactive; TGFb inhibitor: inconclusive; HepG2 viability: 3%; Giardia kill: 29

Results for Cc1ccc(C2=NNC(=Nc3ccc(F)cc3)SC2)cc1 ?
ATXN2 expr inh: 25%; uPA generation: -2%; S2 tox: inactive; TGFb inhibitor: 0%; HepG2 viability: -10%; Giardia kill: 8

What do the screens show for `COc1ccc(OC)c(-c2c3cc(O)c(=O)cc-3oc3cc(O)c(O)cc23)c1`?
ATXN2 expr inh: inconclusive; uPA generation: -1%; S2 tox: 20µM*; TGFb inhibitor: inconclusive; HepG2 viability: -19%; Giardia kill: -17

Results for CC12CCC(=O)C=C1CCC1C2CCC2(C)C(c3csc(N)n3)CCC12 (stereo not given) ?
ATXN2 expr inh: inconclusive; uPA generation: -7%; S2 tox: inconclusive; TGFb inhibitor: 13µM*; HepG2 viability: 8%; Giardia kill: 19
